Results from PubChem BioAssay (NCATS).
Results filed as inconclusive are left out. A number with no mark means an inactive call. Active and inactive are the calls of the source. The call rests on the fitted dose curve; in most records, active means well fitted cell-killing curve with a large enough effect; inconclusive means small, poorly fitted or top-dose-only effect; inactive means flat fitted curve, though single readings scatter.

experiment: Cell Viability - N2a (AID 540); settings: N2a mouse neuroblastoma cell viability; activity change, negative = cytotoxicity: at 92.2 µM (top of the series);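 further: cells exposed to compound for 40 h at 37 °C; nearly all actives have a fitted effect of over 45% in size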;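 on activity change, negative = cytotoxicity: plate controls were DMSO alone for no effect and tamoxifen control for full effect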
From the text: NIH Chemical Genomics Center [NCGC]
NIH Molecular Libraries Screening Centers Network [MLSCN]
National Institutes of Environmental Health Sciences [NIEHS]
National Toxicology Program [NTP]
We have developed a 1536-well cell-based assay for quantitative high throughput screening (qHTS) against a number of cell lines to determine in vitro cytotoxicity of small molecules. This particular assay uses the N2a cell line which is derived from mouse neuroblastoma.
NCGC Assay Protocol Summary:
The CellTiter-Glo luminescent cell viability assay (Promega) is a homogeneous method to measure the number of viable cells in culture. The end point readout of this assay is based on quantitation of intracellular ATP, an indicator of metabolic activity, using the luciferase reaction. Luciferase catalyzes the oxidation of beetle Luciferin to oxyluciferin and light in the presence of ATP. The luminescent signal is proportional to amount of ATP present.
Using the CellTiter-Glo luminescent cell viability assay, the amount of cellular ATP was measured in the N2a cell line with complete culture medium following compound treatment for 40 hours. The assay was performed in opaque white Kalypsys 1536-well plates. In the screen, tamoxifen and doxorubicin were used as positive controls. Library compounds were measured for their ability to cause acute toxicity in the cell line, as reflected by a decrease in intracellular ATP levels, in a concentration-dependent manner. […] AC50 values were determined from concentration-response data modeled with the standard Hill equation.
qHTS protocol for CellTiter Glo N2a cellular assay
[Step] [Parameter] [Value] [Description]
1. Reagent; 5 uL; 1500 N2a cells/well
2. Time; 5 hr; 37 °C incubation
4. Controls; 23 nL; Tamoxifen 0.34 uM to 100 uM & Doxorubicin 0.02 nM to 100 uM
5. Time; 40 hr; 37 °C incubation
6. Reagent; 5 uL; CellTiter Glo reagent
7. Time; 20 min; Room Temperature
8. Detection; Luminescence; Viewlux plate reader
Keywords: cell viability, cytotoxicity, N2a cell line, luminescence, NTPHTS, NTPHTS_NCGC, NIEHS, EPA, DSSTox, MLSMR, MLSCN, NIH Roadmap, qHTS, NCGC
Potency means the concentration at half of the fitted maximal effect.

Row | SMILES | activity change, negative = cytotoxicity | Potency
1 | Nc1cccc2c(N)cccc12 | -1.71% | –
2 | Nc1c2ccccc2nc2ccccc12 | -89.3% (active) | –
3 | Cc1cc(C(C)(C)C)c(O)c(C(C)(C)C)c1 | -1.09% | –
4 | CC(C)(c1ccc(O)cc1)c1ccc(O)cc1 | – | inactive
5 | CC(=O)OC/C=C(C)/C=C/C=C(C)/C=C/C1=C(C)CCCC1(C)C | -12.3% | –
6 | CC(C)C(C)(C)C(C)(C)C(C)(C)S | -4.38% | –
7 | O=C(c1ccccc1)c1ccccc1 | -19.1% | –
8 | C1=CC2C3C=CC(C3)C2C1 (centres undefined) | 0.0179% | –
9 | c1ccc2occc2c1 | 0.53% | –
10 | O=C(NO)c1ccccc1 | -4.83% | –
11 | Oc1ccccc1 | -19.8% | –
12 | Nc1ccc(O)cc1 | – | 31.6 µM (active)
13 | CCCCCCCCCCCCCCCC[n+]1ccccc1 | – | 0.398 µM (active)
14 | CCCCC(CC)COC(=O)c1ccccc1C(=O)O (centres undefined) | -4.05% | –
15 | O=C(Oc1ccccc1)c1ccccc1O | -0.773% | –
16 | OCc1c[nH]c2ccccc12 | 4.88% | –
17 | Brc1ccccc1-c1ccccc1 | -0.487% | –
18 | Cc1ccc(O)cc1 | -11.7% | –
19 | COc1cc(C=O)ccc1O | -7.16% | –
